Source: PubChem BioAssay (NCATS)
Results filed as inconclusive are left out. Where a call stands in place of a potency, no number is given. The source made the active and inactive calls. The call rests on the fitted dose curve; in most records, active means well fitted inhibition curve with a large enough effect; inconclusive means small, poorly fitted or top-dose-only effect; inactive means no such curve, though single readings can be large or run the other way. *1 amine or outer side, *2 acyl side, *3 side chain or, on linkers, in order; H or OH if unused. Where a SMILES comes first, the peptide text is derived from it. [ ]: non-standard residue; d: D form. X4 = CC(C)=CCc1cc(C(O)C(N[*:1])C(=O)[*:2])ccc1O; dPhe(4-Cl) = N[C@H](Cc1ccc(Cl)cc1)C(=O)O; d2Nal = N[C@H](Cc1ccc2ccccc2c1)C(=O)O; dCit = NC(=O)NCCC[C@@H](N)C(=O)O; d3Pal = N[C@H](Cc1cccnc1)C(=O)O

Tests used:
[1] = tested on: Zika virus NS2B-NS3 protease (unlinked complex); test: Primary screen GU Rhodamine qHTS for Zika virus inhibitors: Unlinked NS2B-NS3 protease assay (AID 1347159); further: nearly all actives have a fitted effect of over 60% in size
Method in brief: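 Unlinked NS2B/NS3, 25 nM; Rhod110 peptide, 1.5 microM; compounds, up to 114 microM. Reaction run 15 min at RT in 10 mM Tris-HCl pH 8.0, 0.01% Tween 20; kinetic fluorescence change fitted with a 4-parameter Hill model.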

[2] = tested on: Zika virus NS2B-NS3 protease (linked construct); test: Primary screen NINDS Rhodamine qHTS for Zika virus inhibitors (AID 1347160); further: nearly all actives have a fitted effect of over 55% in size
Method in brief: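 Single-chain NS2B-NS3 protease, 25 nM, pH 8.0; compounds preincubated 15 min. Activity: Rhodamine110 release from 1.5 microM substrate over 15 min, room temperature, data fitted to 4-parameter Hill.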

Row | Compound | Potency [1] | Potency [2]
1 | CO[C@H]1/C=C\O[C@@]2(C)Oc3c(C)c(O)c4c(O)c(c5c(nc6cc(C)ccn65)c4c3C2=O)NC(=O)/C(C)=C\C=C/[C@H](C)[C@H](O)[C@@H](C)[C@@H](O)[C@@H](C)[C@H](OC(C)=O)[C@@H]1C | inactive | inactive
2 | COC(=O)C1=CO[C@@H](O[C@@H]2O[C@H](CO)[C@@H](O)[C@H](O)[C@H]2O)C2C1C(=O)C[C@H]2C (stereo partly specified) | inactive | inactive
3 | COc1ccc(CNC(=O)c2sc3nc(C)cc(C)c3c2N)cc1 | inactive | inactive
4 | CC1(C)CCC2(C(=O)OC3OC(CO)C(O)C(O)C3O)CCC3(C)C(=CCC4C5(C)CCC(OC6OC(C(=O)O)C(OC7OC(CO)C(O)C(O)C7O)C(OC7OC(CO)C(O)C(O)C7O)C6O)C(C)(C)C5CCC43C)C2C1 (stereo unspecified) | inactive | inactive
5 | CC(=O)N[C@H]1[C@H](O[C@H]2CC[C@@]3(C)C(CC[C@]4(C)C3CC=C3[C@@H]5CC(C)(C)CC[C@]5(C(=O)OC5OCC(O)C(O)C5O)CC[C@]34C)C2(C)C)O[C@H](COC2OC(C)C(O)C(OC3OC(C)C(O)C(O)C3O)C2O)[C@@H](O)[C@@H]1O (stereo partly specified) | inactive | inactive
6 | C[C@H]1O[C@@H](O[C@H]2CC[C@@]3(C)C(CC[C@]4(C)C3CC=C3C5CC(C)(C)CC[C@]5(C(=O)O)CC[C@]34C(=O)O)C2(C)C)[C@H](O)[C@@H](O)[C@@H]1O (stereo partly specified) | inactive | inactive
7 | CCCCNc1ccc(-c2ccc(CN3CCOCC3)cn2)c(NC2CCC(O)CC2)c1 (stereo unspecified) | inactive | inactive
8 | C[C@H](Nc1ncnc2nc[nH]c12)c1cc2ccc(F)cc2nc1-c1ccccn1 | inactive | inactive
9 | CC1C(=O)OCC2=CCN3CCC(OC(=O)C(C)(O)C1(C)O)C23 (stereo unspecified) | inactive | inactive
10 | CC(=O)O[C@H]1C[C@@]2(C)[C@@H](CC[C@H]3[C@@]4(C)C=CC(=O)[C@@H](C)[C@@H]4[C@H](O)C(=O)[C@@]32C)/C1=C(/CCC=C(C)C)C(=O)O | inactive | inactive
11 | CC(=O)N[C@H](Cc1ccc2ccccc2c1)C(=O)N[C@H](Cc1ccc(Cl)cc1)C(=O)N[C@H](Cc1cccnc1)C(=O)N[C@@H](CO)C(=O)N[C@@H](Cc1ccc(O)cc1)C(=O)N[C@H](CCCNC(N)=O)C(=O)N[C@@H](CC(C)C)C(=O)N[C@@H](CCCN=C(N)N)C(=O)N1CCC[C@H]1C(=O)N[C@H](C)C(N)=O (Ac-[d2Nal][dPhe(4-Cl)][d3Pal]SY[dCit]LRP[dA]-NH2) | inactive | inactive
12 | CC(C)C(C(=O)N(C)C(C)C(N)=O)N(C)C(=O)C1CCCN1C(=O)/C=C/C=C/C(O)C(C)O (stereo unspecified) | inactive | inactive
13 | CC(C)=CCC[C@](C)(O)[C@H]1CC[C@]2(C)[C@@H]1[C@H](O)CC1[C@@]3(C)CC[C@H](O)C(C)(C)C3[C@@H](O[C@@H]3O[C@H](CO)[C@@H](O)[C@H](O)[C@H]3O[C@@H]3OC[C@@H](O)[C@H](O)[C@H]3O)C[C@]12C (stereo partly specified) | inactive | inactive
14 | CC(C)=CCc1cc(C(O)C2NC(=O)CNC(=O)C(Cc3c[nH]c4ccccc34)NC(=O)C3CCCN3C(=O)CNC(=O)C(C(C)C)NC(=O)CNC2=O)ccc1O (stereo unspecified) (cyclo(G[X4]GVGPW); configuration not given here) | inactive | inactive
15 | C[C@@H]1[C@H]2[C@H](O[C@@H]3O[C@H](CO)[C@@H](O)[C@H](O)[C@H]3O)OC=C(C(=O)O)[C@H]2C[C@@H]1O | inactive | inactive
16 | Cc1[nH]nc(C(F)(F)F)c1Cc1sc2c(c1C(=O)N1C[C@](C)(O)CO1)c(=O)n(C)c(=O)n2C(C)C | inactive | inactive
17 | COC1=CC(=O)CC(C)C12Oc1cc(OC)cc(O)c1C2=O (stereo unspecified) | inactive | inactive
18 | COC(=O)CC1CC(c2ccc(O)cc2)=NO1 (stereo unspecified) | inactive | inactive
19 | O=C(Cc1ccc(-c2ccccc2)cc1)NC1CCC1 | inactive | inactive
20 | C=C1C(O)C(O)C2(CC3C(C)=CCC4C(C)(CO)CCCC34C)OC2C1O (stereo unspecified) | inactive | inactive
21 | CC#CC(=O)N1CCC[C@H]1c1nc(-c2ccc(C(=O)Nc3ccccn3)cc2)c2c(N)nccn12 | inactive | inactive
22 | CC12CCC(OC3OC(CO)C(O)C(OC4OC(CO)C(O)C(O)C4O)C3O)CC1CCC1C2CCC2(C)/C(=C3/COC(=O)C3)CCC12O (stereo unspecified) | inactive | inactive
23 | O=C(OC1C=C(CO)C2C(OC3OC(CO)C(O)C(O)C3O)OC=CC12)c1ccc(O)cc1 (stereo unspecified) | inactive | inactive
